# Laboratory results from PubChem BioAssay.
# Active and inactive are the calls of the source. Unless noted, the rule behind the calls is not given here.
# What was measured:
# [1] = Plasmodium falciparum growth inhibition, primary screen, strain 3D7, DAPI fluorescence, 100 nL (AID 1184);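 note: parasites grown inside human red blood cells in medium with human serum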; conditions: P. falciparum 3D7 growth, 3 d, higher = more signal
# [2] = molecular target: Homeobox protein Hox-A13 (Mus musculus) (UniProt Q62424); assay: inhibitors of HoxA13-DNA binding, primary screen, biochemical, fluorescence polarization, labeled oligonucleotide (AID 1185); conditions: 15 min, higher = more signal, called active from +8 up or from −8 down
# Homeobox protein Hox-A13 (Mus musculus), sequence (Q62424 whole entry, looked up): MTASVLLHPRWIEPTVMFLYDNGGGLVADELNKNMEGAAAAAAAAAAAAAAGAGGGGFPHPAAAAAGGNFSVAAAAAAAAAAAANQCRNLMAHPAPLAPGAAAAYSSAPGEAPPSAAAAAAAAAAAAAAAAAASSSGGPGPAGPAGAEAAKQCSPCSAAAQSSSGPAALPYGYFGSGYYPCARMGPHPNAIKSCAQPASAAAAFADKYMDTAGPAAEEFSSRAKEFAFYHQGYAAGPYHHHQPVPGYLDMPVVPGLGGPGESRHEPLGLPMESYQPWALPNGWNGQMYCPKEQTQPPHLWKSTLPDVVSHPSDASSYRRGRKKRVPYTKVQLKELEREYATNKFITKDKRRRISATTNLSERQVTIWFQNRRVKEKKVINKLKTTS
# [3] = inhibitors of hydroxyurea-induced Chk1 phosphorylation, primary screen, imaging, HeLa, phospho-Chk1 antibody, percent positive cells (AID 1186); conditions: hydroxyurea-induced phospho-Chk1 immunofluorescence imaging, higher = more signal
# [4] = inhibitors of hydroxyurea-induced Chk1 phosphorylation, primary screen, imaging, HeLa, phospho-Chk1 nuclear intensity (AID 1187); conditions: hydroxyurea-induced phospho-Chk1 immunofluorescence imaging, higher = more signal; note: test concentration not given here
SMILES,z-score [1],z-score [2],z-score [3],z-score [4]
COc1ccc(C#Cc2ccc3c(c2)[C@]2(C(=O)N3)[C@H](c3ccc(O)cc3)N3[C@H](c4ccccc4)[C@H](c4ccccc4)OC(=O)[C@H]3[C@@H]2C(N)=O)cc1,-1.17,-0.123 (inactive),0.186 (inactive),0.381 (inactive)
CC1CC/C=C\[C@H]2OC34C=CCN(C(C)C)C(=O)[C@H]3N(C(CO)C(C)C)C(=O)[C@@H]4C2C(=O)O1 (stereo partly specified),0.639,-4.54 (inactive),-0.686 (inactive),-0.549 (inactive)
CCCCCCC#C[Si](O[C@H](c1ccccc1)c1cn(Cc2ccccc2)nn1)(C(C)C)C(C)C,-0.934,1.18 (inactive),-0.766 (inactive),-0.601 (inactive)
CC(C)N1C(=O)c2ccccc2[C@@H](C(=O)NCc2ccccc2)[C@@H]1c1ccc(CO)cc1,-0.3,-0.468 (inactive),-0.67 (inactive),-0.869 (inactive)
CO[C@H]1O[C@H](CO)[C@@H](OC(=O)CCc2ccccc2)[C@@H]2OC(=O)[C@H](Cc3ccccc3)C/C=C/C[C@@H](Cc3ccccc3)C(=O)O[C@@H]12,-1.58,-2.71 (inactive),-0.527 (inactive),-0.474 (inactive)
NCCCCCCNC(=O)[C@@H]1C[C@@H]2C(=O)N[C@@H](Cc3ccccc3)C(=O)N2[C@@H]1c1ccc(O)cc1,-0.18,-1.74 (inactive),1 (inactive),0.982 (inactive)
O=C(NO)[C@]1(Cc2ccccc2)N=C(c2ccc(OCCCO)cc2)O[C@@H]1c1ccccc1,-1.26,-5.15 (inactive),-0.593 (inactive),-0.0319 (inactive)
CC(C)(C)OC(=O)CC[C@]1(C(=O)NCc2ccccc2)COC(c2ccc(OCCCO)cc2)=N1,-0.561,-5.02 (inactive),0.0879 (inactive),0.166 (inactive)
COC(=O)C1=CC(c2ccc(CO)cc2)=CC(C2CC2)N(C)C=C1C(=O)OC (stereo unspecified),-0.591,-8.22 (active),-0.516 (inactive),-0.732 (inactive)
C=CCN1C(=O)[C@@]2(O[C@@H](CCn3cc(CCO)nn3)[C@H]([Si](C)(C)c3ccc(OC)cc3)[C@H]2C)c2cc(NC(=O)c3ccc(OC)cc3)ccc21,-2.65,-4.19 (inactive),1.09 (inactive),1.28 (inactive)
C=CCNC(=O)[C@@H]1[C@H]2C(=O)O[C@H](c3ccccc3)[C@H](c3ccccc3)N2[C@H](c2ccc(O)cc2)[C@@]12C(=O)Nc1ccc(C#Cc3ccc(OC)cc3)cc12,-0.107,0.296 (inactive),-0.357 (inactive),-0.426 (inactive)
CCOC(=O)C[C@H]1[C@H](OC(=O)c2ccc(C(=O)c3ccccc3)cc2)[C@@H](NC(=O)Cc2ccc(OC)cc2)c2cc(OCCCO)ccc2N1C(=O)Cc1ccc(OC)cc1,-0.283,-2.01 (inactive),0.0944 (inactive),0.0944 (inactive)
CC(C)C(=C=CC[C@@H](O)c1ccc(CO)o1)CCO,-0.0113,-3.45 (inactive),-0.969 (inactive),-0.763 (inactive)
CCOC(=O)C[C@H]1[C@H](OC(=O)c2ccc(-c3ccccc3)cc2)[C@@H](NC(=O)c2ccccc2)c2cc(OCCCO)ccc2N1C(=O)c1ccccc1,-1.21,-0.959 (inactive),-1.04 (inactive),-0.361 (inactive)
C=CCN1C(=O)[C@]2(O[C@H](CCn3cc([C@H](O)c4ccccc4)nn3)[C@@H]([Si](C)(C)c3ccc(OC)cc3)[C@@H]2C)c2cc(N3CCOC3=O)ccc21,-2.91,-4.64 (inactive),-1.73 (inactive),-1.22 (inactive)
CC(C)(C)OC(=O)CC[C@]1(C(=O)NCc2ccccc2)N=C(c2ccc(OCCCO)cc2)O[C@H]1c1ccccc1N=[N+]=[N-],-2.16,-0.908 (inactive),-0.328 (inactive),0.252 (inactive)
[N-]=[N+]=NCc1ccccc1C[C@@]1(C(=O)O)N=C(c2ccc(OCCCO)cc2)O[C@@H]1c1ccccc1,-0.455,-5.05 (inactive),0.0912 (inactive),0.429 (inactive)
C=C[C@H](OC)[C@@H](OC(=O)Nc1ccc(OC)cc1)c1ccc(OC)c(O)c1,-0.294,-2.75 (inactive),0.0254 (inactive),0.471 (inactive)
C#CCOc1ccc(C[C@H]2C(=O)O[C@H](Cc3ccccc3)[C@H](/C=C/C3CC3)N2CC#C)cc1,-1.13,-0.167 (inactive),-0.54 (inactive),-0.582 (inactive)
NCCCCCNC(=O)[C@H]1C[C@H]2C(=O)NCC(=O)N2[C@H]1c1ccc(O)cc1,-0.223,-0.587 (inactive),0.637 (inactive),0.791 (inactive)

SMILES,z-score [1],z-score [2],z-score [3],z-score [4]
O=C(O)[C@H]1C[C@H]2C(=O)NCC(=O)N2[C@H]1c1cccc(OCCO)c1,-0.52,-3.76 (inactive),0.328 (inactive),0.212 (inactive)
CCCCC(=C=CC[C@@H](O)c1ccc(OCCO)cc1)C[C@@H](O)c1cc(Cl)cc(Cl)c1O,-2.87,-3.4 (inactive),-0.806 (inactive),-0.578 (inactive)
C[N+](C)(C)CCCC[C@@H]1NC(=O)[C@@H]2C[C@H](C(=O)NCCCCCNC(=O)CS)[C@H](c3ccc(O)cc3)N2C1=O,-0.34,-1.22 (inactive),-0.536 (inactive),-0.272 (inactive)
COc1ccc(C(=O)Nc2cccc(CN3C(=O)[C@@]4(O[C@@H](CCO)[C@H]([Si](C)(C)c5ccc(OC)cc5)[C@H]4C)c4ccccc43)c2)cc1,-2.7,-2.09 (inactive),-1.08 (inactive),-0.215 (inactive)
C=C(C1=CCN(S(=O)(=O)c2ccc(C)cc2)C1)[C@@H](OC(C)=O)[C@@H]1CCCN1S(=O)(=O)c1ccccc1[N+](=O)[O-],-2.68,-3.62 (inactive),-0.353 (inactive),0.0039 (inactive)
C=CC[C@@H](OC(=O)Nc1ccc(SC)cc1)c1ccc(OCCO)cc1,0.246,-5.9 (inactive),-0.0622 (inactive),0.593 (inactive)
CN(C)CCCC[C@@H]1NC(=O)[C@@H]2C[C@H](C(=O)NCCCCCNC(=O)CS)[C@H](c3cccc(OCCO)c3)N2C1=O,-1.46,-1.12 (inactive),0.27 (inactive),0.302 (inactive)
COC(=O)[C@@]1(CCC(=O)OC(C)(C)C)COC(c2ccc(OCCCO)cc2)=N1,-0.478,-2.57 (inactive),-0.14 (inactive),0.264 (inactive)
C=C(COC)C(=O)CC[C@@H](OC(=O)c1ccccc1-c1ccccc1C(=O)O)c1cccc(OCCO)c1,-1.24,-4.82 (inactive),0.273 (inactive),-0.307 (inactive)
C=CCC(OC(C)=O)[C@@H]1[C@@H](N(Cc2cccc3ccccc23)C(=O)Cc2ccc(OC)cc2)c2cc(OCCCO)ccc2N1C(=O)Cc1ccc(OC)cc1 (stereo partly specified),-2.1,-2.18 (inactive),0.162 (inactive),0.268 (inactive)
C=C(COC)/C(=C/C[C@H](OC(C)=O)c1cccc(OCCO)c1)c1cc(C(=O)OC)ccc1OC,-2.67,-2.39 (inactive),-0.283 (inactive),-0.727 (inactive)
COc1ccc([Si](C)(C)[C@H]2[C@H](CCO)O[C@@]3(C(=O)N(Cc4ccc(N5C(=O)c6cccc7cccc5c67)cc4)c4ccccc43)[C@@H]2C)cc1,-1.23,-0.82 (inactive),-1.48 (inactive),-1.39 (inactive)
COCCOC(=O)N1C(=O)[C@@]2(c3cc(C#CC4(O)CCCCCC4)ccc31)[C@H](c1ccc(O)cc1)N1[C@H](c3ccccc3)[C@H](c3ccccc3)OC(=O)[C@H]1[C@@H]2C(N)=O,-0.5,-2.38 (inactive),0.178 (inactive),0.0653 (inactive)
CC(C)C(=C=CC[C@H](O)c1ccc(OCCO)cc1)C[C@H](O)COCc1ccccc1,-2.65,-4.06 (inactive),-0.0011 (inactive),0.313 (inactive)
CC(=O)NCCCC[C@@H]1NC(=O)[C@@H]2C[C@H](C(=O)O)[C@H](c3cccc(OCCO)c3)N2C1=O,-0.313,0.294 (inactive),-0.0079 (inactive),0.165 (inactive)
CCCCC(=C=CC[C@H](O)c1cccc(OCCO)c1)CCO,-1.01,-2.75 (inactive),-0.0801 (inactive),-0.401 (inactive)
CCOC(=O)C[C@H]1[C@H](OC(=O)c2ccc(-c3ccccc3)cc2)[C@@H](NC(=O)C2CCCCC2)c2cc(OCCCO)ccc2N1C(=O)c1ccc2ccccc2n1,-0.915,-0.844 (inactive),-0.807 (inactive),-0.479 (inactive)
COc1ccc([Si](C)(C)[C@H]2[C@H](CC(=O)N(CCO)Cc3ccccc3)O[C@@]3(C(=O)N(Cc4cccc(N5C(=O)COc6ccccc65)c4)c4ccccc43)[C@@H]2C)cc1,-2.28,-1.15 (inactive),-0.567 (inactive),0.722 (inactive)
C=C(CCCC)/C(=C/C[C@@H](OC(=O)c1ccncc1)c1ccc(OCCO)cc1)c1cnc2ccccc2c1,-2.84,-2.35 (inactive),-0.191 (inactive),-0.181 (inactive)
